This is an account of results in the supplement of paper PMC10849652.

Targets with a hit are over-represented here; the source holds about 7,900 in all. About 0.6% of all pairs of compound and target were hits.

Chain of UniProt Q86VI4 (Q86VI4 whole entry, looked up): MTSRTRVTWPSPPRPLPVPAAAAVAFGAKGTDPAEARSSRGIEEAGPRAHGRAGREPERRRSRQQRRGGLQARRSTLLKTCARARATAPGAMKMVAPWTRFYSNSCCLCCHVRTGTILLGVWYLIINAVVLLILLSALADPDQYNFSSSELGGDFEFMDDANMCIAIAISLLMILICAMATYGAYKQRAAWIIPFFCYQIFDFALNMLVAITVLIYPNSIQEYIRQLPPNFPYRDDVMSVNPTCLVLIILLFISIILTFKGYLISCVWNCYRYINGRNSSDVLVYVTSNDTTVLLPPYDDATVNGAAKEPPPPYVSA
Chain of UniProt P50851 (P50851 whole entry, looked up): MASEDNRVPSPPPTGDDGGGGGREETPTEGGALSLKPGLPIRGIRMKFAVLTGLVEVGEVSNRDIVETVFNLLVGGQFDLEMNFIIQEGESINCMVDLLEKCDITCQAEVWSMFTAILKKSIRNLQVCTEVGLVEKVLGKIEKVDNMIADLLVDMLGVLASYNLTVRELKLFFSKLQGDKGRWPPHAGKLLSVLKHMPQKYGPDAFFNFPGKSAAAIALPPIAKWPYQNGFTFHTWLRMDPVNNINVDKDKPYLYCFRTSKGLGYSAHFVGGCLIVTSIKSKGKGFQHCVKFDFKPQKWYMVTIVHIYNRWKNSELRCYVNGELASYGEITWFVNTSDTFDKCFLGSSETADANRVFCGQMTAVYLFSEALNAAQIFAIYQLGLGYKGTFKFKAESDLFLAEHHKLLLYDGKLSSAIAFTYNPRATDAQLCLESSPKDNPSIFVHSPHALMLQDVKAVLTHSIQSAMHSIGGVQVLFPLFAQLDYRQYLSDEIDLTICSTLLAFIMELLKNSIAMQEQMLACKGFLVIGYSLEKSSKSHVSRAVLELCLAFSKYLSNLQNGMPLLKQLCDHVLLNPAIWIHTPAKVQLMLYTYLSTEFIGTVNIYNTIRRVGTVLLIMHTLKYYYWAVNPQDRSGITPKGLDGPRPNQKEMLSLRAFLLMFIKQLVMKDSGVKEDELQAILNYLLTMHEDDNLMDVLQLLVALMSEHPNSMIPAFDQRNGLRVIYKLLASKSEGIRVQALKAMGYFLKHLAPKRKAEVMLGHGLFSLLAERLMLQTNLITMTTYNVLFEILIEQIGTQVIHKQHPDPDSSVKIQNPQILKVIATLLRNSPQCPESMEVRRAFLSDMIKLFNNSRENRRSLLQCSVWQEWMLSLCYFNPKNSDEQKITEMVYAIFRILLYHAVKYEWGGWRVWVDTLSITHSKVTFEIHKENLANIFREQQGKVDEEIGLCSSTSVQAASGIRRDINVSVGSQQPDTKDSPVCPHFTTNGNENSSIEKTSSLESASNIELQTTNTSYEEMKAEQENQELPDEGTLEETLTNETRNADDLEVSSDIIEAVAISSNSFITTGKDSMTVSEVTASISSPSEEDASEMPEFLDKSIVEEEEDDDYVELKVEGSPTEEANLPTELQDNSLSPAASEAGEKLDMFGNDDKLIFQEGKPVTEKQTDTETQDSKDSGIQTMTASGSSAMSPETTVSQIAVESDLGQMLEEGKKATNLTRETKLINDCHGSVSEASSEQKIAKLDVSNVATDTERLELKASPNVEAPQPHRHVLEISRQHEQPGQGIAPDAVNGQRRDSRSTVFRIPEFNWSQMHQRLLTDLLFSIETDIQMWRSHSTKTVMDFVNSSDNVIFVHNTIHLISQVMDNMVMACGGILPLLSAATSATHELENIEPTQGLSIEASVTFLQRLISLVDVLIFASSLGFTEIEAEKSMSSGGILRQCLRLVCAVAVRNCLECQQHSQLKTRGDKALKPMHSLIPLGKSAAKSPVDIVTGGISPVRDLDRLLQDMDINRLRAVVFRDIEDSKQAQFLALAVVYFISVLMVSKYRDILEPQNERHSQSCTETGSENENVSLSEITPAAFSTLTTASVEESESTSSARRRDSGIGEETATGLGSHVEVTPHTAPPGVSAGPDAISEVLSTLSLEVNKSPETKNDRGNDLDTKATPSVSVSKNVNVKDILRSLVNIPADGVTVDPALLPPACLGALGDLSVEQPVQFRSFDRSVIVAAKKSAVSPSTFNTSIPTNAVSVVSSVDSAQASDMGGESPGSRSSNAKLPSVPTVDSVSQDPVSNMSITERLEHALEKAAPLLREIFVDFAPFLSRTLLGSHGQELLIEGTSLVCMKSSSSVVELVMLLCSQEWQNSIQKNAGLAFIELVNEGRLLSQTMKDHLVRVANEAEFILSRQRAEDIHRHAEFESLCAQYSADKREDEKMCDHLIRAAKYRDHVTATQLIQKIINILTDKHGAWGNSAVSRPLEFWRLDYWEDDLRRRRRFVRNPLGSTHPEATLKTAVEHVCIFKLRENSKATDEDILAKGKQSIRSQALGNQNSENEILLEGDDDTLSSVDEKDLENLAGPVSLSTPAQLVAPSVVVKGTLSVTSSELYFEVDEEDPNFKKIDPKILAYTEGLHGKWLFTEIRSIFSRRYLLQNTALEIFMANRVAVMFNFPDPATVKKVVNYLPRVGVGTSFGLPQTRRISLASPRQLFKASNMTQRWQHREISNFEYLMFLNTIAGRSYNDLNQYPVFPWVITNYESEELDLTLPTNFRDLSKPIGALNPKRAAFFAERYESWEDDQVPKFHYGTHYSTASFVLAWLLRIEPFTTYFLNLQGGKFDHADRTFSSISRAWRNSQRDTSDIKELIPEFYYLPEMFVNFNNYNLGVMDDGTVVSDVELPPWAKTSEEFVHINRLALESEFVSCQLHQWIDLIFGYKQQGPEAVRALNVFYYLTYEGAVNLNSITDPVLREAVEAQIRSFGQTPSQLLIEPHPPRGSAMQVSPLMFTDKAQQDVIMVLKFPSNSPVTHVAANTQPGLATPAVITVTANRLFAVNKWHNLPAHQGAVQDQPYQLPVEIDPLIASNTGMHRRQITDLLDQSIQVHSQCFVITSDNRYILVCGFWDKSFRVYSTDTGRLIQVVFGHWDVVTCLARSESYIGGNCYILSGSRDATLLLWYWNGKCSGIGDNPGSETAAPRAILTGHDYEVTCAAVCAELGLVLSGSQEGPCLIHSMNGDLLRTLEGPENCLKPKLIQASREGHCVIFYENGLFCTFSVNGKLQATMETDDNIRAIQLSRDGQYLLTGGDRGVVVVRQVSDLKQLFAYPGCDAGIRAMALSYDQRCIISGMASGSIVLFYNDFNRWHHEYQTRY
Chain of UniProt Q9NUN5 (Q9NUN5 whole entry, looked up): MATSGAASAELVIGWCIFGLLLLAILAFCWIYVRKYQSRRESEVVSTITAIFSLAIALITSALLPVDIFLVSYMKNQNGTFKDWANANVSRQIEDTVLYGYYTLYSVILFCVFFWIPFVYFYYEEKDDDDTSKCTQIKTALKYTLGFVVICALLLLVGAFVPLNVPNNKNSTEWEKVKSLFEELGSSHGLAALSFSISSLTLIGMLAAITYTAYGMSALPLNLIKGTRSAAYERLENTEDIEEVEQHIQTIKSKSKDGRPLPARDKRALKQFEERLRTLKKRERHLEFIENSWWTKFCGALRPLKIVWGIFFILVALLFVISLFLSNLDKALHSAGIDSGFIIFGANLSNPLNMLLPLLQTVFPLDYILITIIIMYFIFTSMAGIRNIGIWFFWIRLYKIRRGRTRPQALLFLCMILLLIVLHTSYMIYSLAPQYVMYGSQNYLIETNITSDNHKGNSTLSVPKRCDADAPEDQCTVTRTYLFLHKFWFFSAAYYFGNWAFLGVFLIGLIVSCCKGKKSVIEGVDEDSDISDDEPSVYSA
Chain of UniProt Q15528 (Q15528 whole entry, looked up): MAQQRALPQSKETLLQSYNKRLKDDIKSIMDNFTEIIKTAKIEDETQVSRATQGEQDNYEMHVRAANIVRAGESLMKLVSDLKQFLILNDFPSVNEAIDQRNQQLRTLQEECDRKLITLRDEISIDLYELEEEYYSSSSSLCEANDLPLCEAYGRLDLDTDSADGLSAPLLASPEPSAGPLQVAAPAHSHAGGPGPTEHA
Chain of UniProt Q6UWB1 (Q6UWB1 whole entry, looked up): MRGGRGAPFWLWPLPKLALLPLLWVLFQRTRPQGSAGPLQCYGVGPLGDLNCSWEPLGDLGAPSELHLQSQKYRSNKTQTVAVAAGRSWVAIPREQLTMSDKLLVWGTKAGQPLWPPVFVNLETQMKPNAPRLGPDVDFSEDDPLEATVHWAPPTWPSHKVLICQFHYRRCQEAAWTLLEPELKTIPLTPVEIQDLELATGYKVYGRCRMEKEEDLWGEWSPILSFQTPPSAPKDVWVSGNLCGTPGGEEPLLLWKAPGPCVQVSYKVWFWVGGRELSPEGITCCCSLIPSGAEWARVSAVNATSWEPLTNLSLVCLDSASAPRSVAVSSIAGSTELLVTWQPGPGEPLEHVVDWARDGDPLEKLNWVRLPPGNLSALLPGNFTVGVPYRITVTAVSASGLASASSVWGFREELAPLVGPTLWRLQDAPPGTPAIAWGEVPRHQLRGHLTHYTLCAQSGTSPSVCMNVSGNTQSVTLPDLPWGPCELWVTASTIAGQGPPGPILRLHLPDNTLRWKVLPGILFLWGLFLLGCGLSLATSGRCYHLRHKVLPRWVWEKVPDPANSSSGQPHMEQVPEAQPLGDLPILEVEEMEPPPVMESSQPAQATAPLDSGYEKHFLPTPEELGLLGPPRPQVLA
Chain of UniProt P49441 (P49441 whole entry, looked up): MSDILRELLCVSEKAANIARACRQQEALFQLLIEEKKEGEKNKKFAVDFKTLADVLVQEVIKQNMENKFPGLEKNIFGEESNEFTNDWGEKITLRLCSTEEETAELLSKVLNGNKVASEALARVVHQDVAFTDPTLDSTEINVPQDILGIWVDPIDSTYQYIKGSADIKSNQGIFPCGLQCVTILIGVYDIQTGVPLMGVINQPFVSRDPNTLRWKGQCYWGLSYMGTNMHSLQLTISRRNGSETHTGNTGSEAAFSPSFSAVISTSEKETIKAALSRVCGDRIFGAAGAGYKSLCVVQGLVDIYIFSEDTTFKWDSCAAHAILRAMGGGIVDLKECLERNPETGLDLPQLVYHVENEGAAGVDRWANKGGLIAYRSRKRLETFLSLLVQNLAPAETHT

Compound in this assay: c1cn2cc(-c3ccc4cn[nH]c4c3)nc(Nc3ccc(N4CCOCC4)cc3)c2n1 [entospletinib]
The assay can be described thus: log2 fold change, soluble protein after heating vs DMSO (PISA); higher = thermal stabilisation; K562 cells, 10 uM, 30 min; active = over 0.2 and 3.5 SD of the protein, either way, in both replicates (recomputed). Put shortly:
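Soluble protein was defined as the supernatant after 21,000xg for 90 min. It came from K562 cells at 2×10^6 cells/mL given 10 μM compound for 30 min, heated in aliquots for 3 min across 48°C-58°C, pooled, and extracted in PBS with 0.5% NP-40 at 4°C, and was quantified by TMTpro 16plex LC-MS/MS with equalised channel sums. Thermal stability against control samples, from duplicates, is reported as log2 fold change.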
Turning to L2HGDH (UniProt Q9H9P8), the log2 fold change was 0.039 (inactive).
To IL27RA (UniProt Q6UWB1) belongs 0.112 (inactive); to MAPK8 isoform 3 (UniProt P45983), -0.038 (inactive).
To LRBA (UniProt P50851) belongs -0.002 (inactive).
Under LPCAT3 (UniProt Q6P1A2) stands 0.012 (inactive); under IPO7 (UniProt O95373), 0.027 (inactive).
Take JMJD6 isoform 3 (UniProt Q6NYC1): the log2 fold change was 0.006 (inactive).
To LPIN3 isoform 2 (UniProt Q9BQK8) belongs 0.08 (inactive); to KCTD2 (UniProt Q14681), 0.139 (inactive); to KIZ (UniProt Q2M2Z5), -0.105 (inactive).
To INPP1 (UniProt P49441) belongs 0.017 (inactive).
To MAPK9 (UniProt P45984) belongs -0.069 (inactive); to MED22 (UniProt Q15528), -0.143 (inactive).
On to ITPRID2 (UniProt P28290), for which the log2 fold change is -0.017 (inactive).
To MARCKSL1 (UniProt P49006) belongs -0.005 (inactive); to MFSD8 (UniProt Q8NHS3), 0.053 (inactive).
To MAP3K7 (UniProt O43318) belongs 0.055 (inactive); to MAGEC2 (UniProt Q9UBF1), 0.061 (inactive); to LUM (UniProt P51884), 0.331 (inactive).
To LMNB2 (UniProt Q03252) belongs -0.082 (inactive); to MARCHF3 (UniProt Q86UD3), 0.058 (inactive).
Take LAPTM4B (UniProt Q86VI4): the log2 fold change is 0.049 (inactive).
To MAGI1 (UniProt Q96QZ7) belongs 0 (inactive); to KDM5D isoform 3 (UniProt Q9BY66), -0.056 (inactive).
Under MAP2K2 (UniProt P36507) stands 0.021 (inactive).
Under KNTC1 (UniProt P50748) stands 0 (inactive); under LMBRD1 (UniProt Q9NUN5), -0.03 (inactive); under LRPPRC (UniProt P42704), 0.245 (inactive).
As to MEAK7 (UniProt Q6P9B6), the log2 fold change was -0.06 (inactive).
Consider METAP1D (UniProt Q6UB28), for which the log2 fold change was 0.026 (inactive).
Regarding MCOLN3 (UniProt Q8TDD5), the log2 fold change was -0.194 (inactive).
To KPNA6 (UniProt O60684) belongs -0.021 (inactive); to MICU1 isoform 3 (UniProt Q9BPX6), 0.049 (inactive); to MAGEA9 (UniProt P43362), 0.083 (inactive).
